This is an account of results in PubChem BioAssay (NCATS).

Structures are written as SMILES. Inconclusive results are not listed. Values without a mark were called inactive. Calls of active or inactive are those of the source. The call rests on the fitted dose curve; in most records, active means well fitted curve in the direction sought with a large enough effect; inconclusive means small, poorly fitted or top-dose-only effect, or another doubt; inactive means no such curve, though single readings can be large; an effect the other way counts as inactive or inconclusive.

Assay [1] is described as follows: P-glycoprotein substrates identified in KB-3-1 adenocarcinoma cell line, qHTS therapeutic library screen (AID 1346986). Further: nearly all actives have a fitted effect of over 60% in size.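 Further: potency is for cytotoxicity meaning loss of cell viability.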 The procedure, abridged:
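Dose-response cytotoxicity, KB-3-1 vs P-gp-high KB-8-5-11, no colchicine in assay medium. Read: CellTiter-Glo at 72 h.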
Background: In qHTS, concentration-response curves come from the screen itself.

A short description of assay [2]: P-glycoprotein substrates identified in KB-8-5-11 adenocarcinoma cell line, qHTS therapeutic library screen (AID 1346987). Further: nearly all actives have a fitted effect of over 65% in size. In a few lines:
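Human cervical adenocarcinoma KB-8-5-11 cells, selected in colchicine to over-express P-gp and assayed without it, were exposed for 72 h to titrated compounds. An ATP-based luminescent viability signal gave AC50.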
Potency means the concentration at half of the fitted maximal effect.

For `CC1=CC(=O)CC(C)(C)[C@H]1/C=C/C(CO)O[C@@H]1O[C@H](CO)[C@@H](O)[C@H](O)[C@H]1O` (stereo partly specified), the Potency entry in assay [1] and in assay [2] was “inactive” each time. As to `CC(=O)OC/C=C(\C)C(CC1C(C)=C(OC(C)=O)C(=O)C2C(C)(C)C(O)CCC12C)OC(C)=O` (stereo unspecified), the Potency result in assay [1] and in assay [2] was “inactive” each time. Turning to `COc1c2c(c(C)c3c1C(=O)OC3)O[C@@]1(C)CC(O)C(C(C)(C)O)[C@](C)(CCC(=O)O)[C@H]1C2` (stereo partly specified), the Potency result in assay [1] and in assay [2] was “inactive” throughout. In the case of `COc1cc(Nc2nc3ccccc3nc2NS(=O)(=O)c2ccc(NC(=O)c3ccc(OC)c(C)c3)cc2)cc(OC)c1`, the Potency result in assay [1] and in assay [2] was “inactive” throughout. `COC(=O)CCSCc1ccc(-c2onc(C)c2NC(=O)OC(C)c2ccccc2Cl)cc1` (stereo unspecified): the Potency entry in assay [1] and in assay [2] was “inactive” in each case.

Turning to `COc1cc2ncnc(Nc3cccc(O)c3)c2cc1OC`, the Potency entry in assay [1] and in assay [2] was “inactive” in each case. For `CC1=C(/C=C/C(C)=C\C=C\C(C)=C/C(=O)O)C(C)(C)CCC1`, the Potency entry in assay [1] and in assay [2] was “inactive” in each case. Turning to `CC(C)=CC/C=C(\C)[C@H]1CC[C@]2(C)[C@@H]1[C@H](O)C[C@@H]1[C@@]3(C)CC[C@H](O)C(C)(C)[C@@H]3[C@@H](O[C@@H]3O[C@H](CO)[C@@H](O)[C@H](O)[C@H]3O)C[C@]12C`, the Potency entry in assay [1] and in assay [2] was “inactive” each time. For `CC1=CCC(C(C)(C)O[C@@H]2O[C@H](CO[C@@H]3O[C@@H](C)[C@H](O)[C@@H](O)[C@H]3O)[C@@H](O)[C@H](O)[C@H]2O)CC1` (stereo partly specified), the Potency entry in assay [1] and in assay [2] was “inactive” in each case. For `CC(=O)OC1C[C@@]2(C)[C@@H](CC[C@@H](C)[C@]23Cc2c(O)cc4c(c2O3)CNC4=O)C(C)(C)[C@@H]1O` (stereo partly specified), the Potency entry in assay [1] and in assay [2] was “inactive” each time. As to `CCC(C)/C=C(C)/C=C/c1cc2c(cn1)C(=O)C(C)(OC(C)=O)C(O)=C2Cl` (stereo unspecified), the Potency entry in assay [1] and in assay [2] was “inactive” each time. As for `CCOC(=O)c1cc(C#N)c(N2CCC(C(=O)NS(=O)(=O)Cc3ccccc3)CC2)nc1C`, the Potency entry in assay [1] and in assay [2] was “inactive” each time.

Regarding `O=C(O)c1cc(-c2c(-c3ccccc3)nn3ccccc23)n[nH]c1=O`, the Potency entry in assay [1] and in assay [2] was “inactive” in each case. Turning to `C/C(=C\CCC(C)CCO)C(=O)OC1(C)CCC2C(C(=O)O)=COC(OC3OC(CO)C(O)C(O)C3O)C21` (stereo unspecified), the Potency result in assay [1] and in assay [2] was “inactive” each time. Turning to `COC(=O)CCc1cc2ccoc2c(OC)c1O[C@@H]1O[C@H](CO)[C@@H](O)[C@H](O)[C@H]1O`, the Potency result in assay [1] and in assay [2] was “inactive” throughout. For `CCNC(=O)Nc1ccc(-c2nc3c(c(N4CCOC[C@@H]4C)n2)CCN(c2ncccn2)C3)cc1`, the figures for the Potency in assay [1] and in assay [2] were 58 nM (active) and 259 nM (active), respectively. Regarding `O=C(CC1C(=O)Nc2ccccc21)OC[C@H]1O[C@@H](OCCc2ccc(O)cc2)[C@H](O)[C@@H](O)[C@@H]1O` (stereo partly specified), the Potency result in assay [1] and in assay [2] was “inactive” each time. In the case of `CC1CC(C(O)C(C)(C)O)OC2CC3(C)C4(C)CCC5C(C)(C)C(=O)CCC5(C)C4CCC3(O)C12O` (stereo unspecified), the Potency entry in assay [1] and in assay [2] was “inactive” in each case. As for `CC(Nc1ncnc2nc[nH]c12)c1cc2cccc(Cl)c2c(=O)n1-c1ccccc1` (stereo unspecified), in assay [2], the Potency result was “inactive”. On the same count and under the same terms, then `COc1cc(C(=O)NC2CCN(C)CC2)c(F)cc1Nc1ncc2c(n1)N(C1CCCC1)CC(F)(F)C(=O)N2C`, with 51.7 nM (active); and `COc1cc(-c2ncn(/C=C\C(=O)OC(C)C)n2)cc(C(F)(F)F)c1`, with 259 nM (active); and `O=C1C=CC(O)(/C=C/C(=O)OC[C@H]2O[C@@H](Oc3ccc(O)cc3)[C@H](O)[C@@H](O)[C@@H]2O)C=C1`, with “inactive”. `COC(=O)[C@@H](O)[C@H]1[C@@]2(C)CC3(O)[C@@H](C(=O)[C@H]2O)[C@]24O[C@]25CC(=O)O[C@@H](c2ccoc2)[C@]5(C)CCC4[C@]13C` (stereo partly specified): the Potency result in assay [2] is “inactive”.
